# Measurements from PubChem BioAssay (NCI).
# Where “and” joins values, the source holds several entries; their conditions need not be identical. Identical values can stand only once. About 83,000 compounds went through this panel and 20% of them were active in at least one assay; those are over-represented in the sample as a whole.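 Assay: single dose, 48 h. Readout: percent growth (0 = no net growth; negative = cell death). Active: <10.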 Calls of active or inactive are those of the source.
# System: HL-60(TB) leukemia
# Experiment: NCI-60 one-dose screen, 48 h (100 = growth as untreated, 0 = no growth, -100 = all killed)
# Settings: 10 µM unless noted
row,SMILES,growth
1,CCc1ccccc1NC(=O)/C(C#N)=C/c1ccc(OC)cc1,138% (inactive)
2,COc1ccc2c(Nc3ccc(NS(C)(=O)=O)cc3)c3ccccc3nc2c1,-8.29% (active)
3,CC(C)(C)c1cnc(CSc2cnc(NC(=O)C3CCNCC3)s2)o1,-40.4% (active)
4,CC(C)(C)CC(C)(C)c1ccc(OCCO)cc1,91.5% (inactive)
5,COc1cc(NC(C)CCCNC(C)C)c2ncccc2c1OC (centres undefined),10.6% (inactive)
6,COc1ccc2c(c1)C(=O)/C(=C/c1ccccn1)CC2,75.5% (inactive)
7,CNC(=O)Nc1ccc(-c2nc(N3CCOCC3)nc3c2cnn3C2CCOCC2)cc1,11.3% (inactive)
8,CN(C)Cc1ccc(NC(=O)c2cncc(C#Cc3cnc(N)c4ncccc34)c2)cc1F,83.7% (inactive)
9,O=C1Nc2c(ccc(Cl)c2Cl)/C1=C/c1ccc(F)cc1,71.4% (inactive)
10,BrC/C=C/C[P+](c1ccccc1)(c1ccccc1)c1ccccc1,9.15% (active)
11,O=C1/C(=C\c2ccc3nccnc3c2)SC(=S)N1CCc1ccc(O)cc1,75.6% (inactive)
12,Nc1ncncc1-c1ccc(F)cc1,103% (inactive)
13,Fc1ccc2nc(-c3cc(-c4ccc5c(c4)OCO5)n[nH]3)[nH]c2c1,13.9% (inactive)
14,Oc1cccnc1CN1CCOCC1,94% (inactive) and 88.5% (inactive)
15,C=C(C[C@](O)(C(=O)/C=C/c1ccc(Cl)cc1)C(=O)OC)c1ccccc1,59.2% (inactive)
16,OCCNCCCOc1ccc2ncnc(Nc3ccc(Oc4cccc(C(F)(F)F)c4)c(Cl)c3)c2c1,-31.3% (active)
17,O=C(CN1C(=O)CCC1=O)Nc1ncc(Cc2ccc(F)cc2)s1,98.2% (inactive)
18,O=C(CSc1nc2ccc([N+](=O)[O-])cc2[nH]1)Nc1ccc(F)cc1,71.6% (inactive)
19,Oc1ccc(O)c(-[n+]2ccccc2)c1,101% (inactive)
20,C[n+]1c2ccccc2c(NC2CCNCC2)c2[nH]c3ccccc3c21,61.4% (inactive)

row,SMILES,growth
1,CN(C)c1ccc(Nc2cc(-c3cccc(OC(F)(F)F)c3)nc3ccc(N4CCCC4)cc23)cc1,-15.6% (active)
2,C#Cc1nc2ccccc2c(=O)[nH]1,-42.4% (active)
3,O=C1NN(C(=O)c2ccccc2)C(c2ccc(Cl)c(Cl)c2)=C/C1=C\c1ccccc1[N+](=O)[O-],12.7% [6.75 µM] (inactive)
4,COc1ccc(-c2nnc(-c3ccc4c(c3)nc(-c3ccncc3)n4C3CCCCC3)o2)cc1,46.1% (inactive)
5,C=CC(=O)NC(=O)Nc1ccccc1Cl,33.4% (inactive)
6,CC(C)CCN(CCCNc1c2c(nc3ccccc13)CCCC2)CCC(C)C,102% (inactive)
7,COc1ccc(COC=O)cc1,103% (inactive)
8,CC1OC2CC(=O)OC2C2=C1C(=O)c1c(O)cccc1C2=O (centres undefined),-47.8% (active)
9,c1cc2ccc1CNCCN1CCNCc3ccc(cc3)Oc3ccc(cc3)CNCCN(CCNCc3ccc(cc3)O2)CCNCc2ccc(cc2)Oc2ccc(cc2)CNCC1,-57.4% (active)
10,O=C(Cn1c(=O)sc2ccccc21)NNS(=O)(=O)c1ccccc1[N+](=O)[O-],94.9% (inactive)
11,Cc1ccc(Nc2ccc(Nc3ccc(C)cc3S(=O)(=O)O)c3c2C(=O)c2ccccc2C3=O)c(S(=O)(=O)O)c1,99.4% (inactive)
12,COc1ccc(Cc2nc3cc(OC)c(OC)cc3c(=O)[nH]2)cc1,16.4% (inactive)
13,Nc1nc(-c2ccccc2)nc(N)c1N=O,18.8% (inactive)
14,COc1ccc2c(=O)cc(-c3ccccc3)[nH]c2c1,11.5% (inactive) and -29.9% (active)
15,CCCCCCCCN=C(NCCCCCCCC)SCc1cccc2ccccc12,-43.4% (active)
16,Cc1cc2c(O)c(-c3cc(Cl)ccc3Cl)c3sc(=O)oc3c2cc1C,64.1% (inactive)
17,CCCCCCCCCCCCCCNc1nc(CO)ncc1-c1ccc(C(F)(F)F)cc1,99.1% (inactive)
18,CN1CCN(CCCOc2cccc3nc(Nc4ccc(Cl)c(C(F)(F)F)c4)ccc23)CC1,82.3% (inactive)
19,CC(C)(C)[Si](C)(C)OC1[C@@H](O[Si](C)(C)C(C)(C)C)[C@@H](CNC(=O)NC(=O)C(F)(F)F)O[C@H]1n1cnc2c(NC(=O)Nc3ccccc3)ncnc21 (some centres undefined),-52.6% (active)
